D1 ag: activates the human D1 dopamine receptor; P21728; HEK293 T-REx D1 cells, calcium flux, agonist mode; activation, % at 2 µM; 360,000 compounds, 1% hits; AID 504660; in the data active means activation above about 30%; further: 0% is about no effect
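Tetracycline-induced HEK293 TREx D1 cells, force-coupled to calcium signalling, were dye-loaded with a no-wash calcium kit. Compound was pin-added after a 10 s baseline. Fluorescence was read kinetically at 1 cycle/s for 180 s, with calcium rises flagged as agonism.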
D1 PAM: potentiators of human D1 dopamine receptor. HEK293 TREx D1 cells, calcium flux, dopamine EC20 potentiation. potentiation, % at 10 µM. 360,000 compounds, 0.036% hits. AID 504651; in the data active means potentiation above about 30%; further: 0% is about no effect
DRD3 antagonist: blocks the human D3 dopamine receptor; P35462; D3R cells, DiscoveRx beta-arrestin luminescence, antagonist mode; active compounds read low; max response, negative = inhibition, %; 360,000 compounds, 2.5% hits; AID 652054; in the data active means max response below about -50%; inconclusive means no clear call, values can overlap the other calls; further: on the % scale 0 is the no-effect control and ±100 the full control effect
Target sequence (P35462 whole entry, looked up): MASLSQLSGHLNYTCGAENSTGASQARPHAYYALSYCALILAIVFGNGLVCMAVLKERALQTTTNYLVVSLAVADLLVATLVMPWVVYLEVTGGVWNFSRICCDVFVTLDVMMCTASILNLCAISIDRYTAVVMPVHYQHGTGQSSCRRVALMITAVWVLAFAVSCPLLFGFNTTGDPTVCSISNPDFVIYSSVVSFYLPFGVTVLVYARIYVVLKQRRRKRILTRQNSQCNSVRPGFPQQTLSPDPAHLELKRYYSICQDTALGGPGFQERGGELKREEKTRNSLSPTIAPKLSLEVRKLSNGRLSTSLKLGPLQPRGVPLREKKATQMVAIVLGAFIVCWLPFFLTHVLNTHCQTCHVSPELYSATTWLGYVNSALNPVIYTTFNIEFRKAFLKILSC
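Cells plated overnight at 1500 cells/well, then exposed to library compounds with dopamine controls for 90 minutes at 37 degrees C. DiscoveRx reagent added for 30–60 minutes at room temperature; luminescence read, quantitative HTS format.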
DRD3 agonist: activates the human D3 dopamine receptor | P35462 | D3R DiscoveRx beta-arrestin cells, luminescence, 90 min | max activation, % | 410,000 compounds, 0.58% hits; in the data active means max activation above about 30%; further: 0% is about no effect
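Cells at 1500/well, incubated overnight, then treated with pinned compounds (dopamine as control) for 90 min at 37 degrees C. DiscoveRx reagent added for 30 - 60 minutes at room temperature; luminescence read.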
D1 antagonist: antagonists of human D1 dopamine receptor; HEK293 TREx D1 cells, calcium flux, dopamine EC80; active compounds read low; 360,000 compounds, 3.2% hits; P21728; activity change, negative = inhibition, % at 10 µM; in the data active means activity change below about -30%; further: on the % scale 0 is the no-effect control and ±100 the full control effect
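Inducible Hek293 Trex D1 cells (tetracycline, overnight, 30 C). Calcium dye 30–90 min RT. Antagonist mode: EC80 dopamine added after 180 s compound read.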
Numbers without * were called inactive; ? = inconclusive; . = no result given. Shown are actives, neighbours in structure and some others; about 6% of the full set was active somewhere.

SMILES	D1 ag	D1 PAM	DRD3 antagonist	DRD3 agonist	D1 antagonist
O=C(/C=C\c1ccc2c(c1)OCO2)CC1(O)C(=O)Nc2ccccc21 (stereo not drawn)	2.3	2.1	1.7	4.5	-2.3
CC(=O)N[C@@H](C)c1nc2ccccc2n1CCCN1CCN(c2nc(-c3ccc(C)cc3)cs2)CC1	0.7	-7.2	10.4	2.7	-14.2
CCN(CC)C(=O)CSC(Nc1ccc(F)cc1)=C(C#N)C#N	5.9	-0.5	15.3	0.5	-16.0
CNCCOc1ccc(Cl)c(Cl)c1	14.3	-4.2	-61.6*	12.7	-10.3
COc1ccc([C@H]2CC(=O)C=C(c3ccc(C(=O)O)cc3)C2)cc1OC	1.6	-4.5	2.2	30.5*	.
CC(=O)NCCc1ccc(C(=O)COC(=O)C2CCCCC2)cc1	.	.	7.6	3.0	.
Cc1ccc(S(=O)(=O)N2CCC(C(=O)Nc3ccc4c(c3)OCO4)CC2)cc1	1.8	-8.7	15.8	-5.1	-47.0*
O=C(Cn1c(=O)c2cccn2c2cccnc21)NCCCN1CCN(c2ccc(F)cc2)CC1	1.7	-1.8	-118.4*	-24.7	-2.1
CCCOc1ccc(CNC(=O)c2ccc3c(c2)N(CC)CCS3)cc1	4.7	-11.5	-65.1*	-13.7	-0.8
OC(c1cccc(CN2CCCCC2)c1)c1ncc(-c2cccc(C(F)(F)F)c2)[nH]1 (stereo not drawn)	.	.	0.5	-3.0	.
Cc1ccc(CNCCCSc2nc(C)cc(C)n2)cc1	8.8	-7.2	-92.5*	-25.8	-10.4
O=C(Nc1ccc(/C=C/c2nc3ccccc3o2)cc1)c1c(F)cccc1F	8.4	-10.2	11.9	5.2	-41.9*
COc1cccc(CNCCSc2nnnn2C)c1OCc1ccc(Cl)cc1	6.4	-2.3	.	-15.8	-15.5
COCOc1cccc(CN2CCC(C)(Oc3ccc(C(C)=O)cc3)C2)c1 (stereo not drawn)	.	.	10.4	-6.1	.
C=CCN(c1ccccc1)S(=O)(=O)c1cccc(C(=O)OCC(=O)NCCOC)c1	1.1	-0.5	1.0	2.7	8.5
COc1ccc(OC)c(N=C2SCCCN2C(=O)c2ccc(N3C(=O)CCC3=O)cc2)c1	3.1	-3.5	.	.	2.0
O=C(NCC1CCCO1)c1ccccc1 (stereo not drawn)	1.8	-0.8	16.7	-0.5	-1.7
Cc1ccc(Nc2nc(C#N)nc(NC3CCCC3)n2)cc1	13.1	-6.0	.	.	4.8
OC1(c2ccccc2)CCN(Cc2ccccc2)CC1	0.9	2.2	-80.4*	-16.5	-1.6
C[C@H](CO)N1C[C@H](C)[C@@H](CN(C)C(=O)c2cnccn2)Oc2cc(C#CCC3CCCC3)ccc2S1(=O)=O	.	.	-61.5*	-6.7	.
Cc1ccc(OCCNCC(O)COc2ccccc2)cc1 (stereo not drawn)	24.4	4.8	-83.3*	-14.6	3.1
CCCc1ccc(C(=O)NNC(=O)c2ccc(Br)cc2)cc1	3.2	0.4	12.0	0.7	-5.2
COc1cccc(CC(NC(C)=O)C(=O)NC2CCN(S(=O)(=O)c3ccc(F)cc3)CC2)c1OC (stereo not drawn)	0.9	-0.1	5.8	11.6	-17.0
Cc1ccc(Nc2sc(C(=O)c3ccc(F)cc3)c(N)c2S(=O)(=O)c2ccc(C)cc2)cc1	79.3*	-2.0	.	-4.4	-30.2*
COc1ccc(C2CC(=O)N(CCCN(C)CCc3ccc(OC)c(OC)c3)C2)cc1 (stereo not drawn)	-0.8	-5.2	-6.1	-9.0	9.0
SMILES	D1 ag	D1 PAM	DRD3 antagonist	DRD3 agonist	D1 antagonist
COc1ccc(C2c3cccn3CCN2S(=O)(=O)c2ccc([N+](=O)[O-])cc2)cc1 (stereo not drawn)	-0.8	-2.8	.	-5.3	.
COc1ccc(OC)c(-c2cc(C(=O)Nc3cc(C)on3)no2)c1	1.1	1.8	?	-24.0	-12.2
Brc1ccccc1/C=N/Nc1ccc2ccccc2n1	3.3	-6.2	?	-2.8	-4.7
Cc1cc(=O)[nH]c2c(C)c(N)ccc12	3.4	3.0	7.3	4.1	7.1
Cc1cccc(NC(=O)c2oc3ccccc3c2NC(=O)c2cc(=O)c3cc(Cl)ccc3o2)c1	1.8	0.0	.	5.0	-9.6
Cc1ccccc1OCCCCn1c(-c2ccc(Cl)cc2)nc2ccccc2c1=O	3.3	-1.6	.	-1.1	-1.9
O=C(NCCN1CCOCC1)c1cc(-c2ccc(Cl)cc2Cl)on1	1.1	6.5	-19.0	-5.5	-34.4*
CCCCn1c(=O)c(F)cn(Cc2ccc(OC)c([N+](=O)[O-])c2)c1=O	74.7*	-5.0	7.5	2.9	13.0
O=C(Nc1nccc(-c2cccs2)n1)c1ccccc1Cl	-2.1	-3.5	-23.5	-5.2	-38.4*
CC(C)CNS(=O)(=O)c1ccc(N2CCCCS2(=O)=O)cc1	6.7	-0.1	.	-17.1	-43.7*
Cc1ccc2[nH]c3c(c2c1)CCN(C)C3	2.5	-5.2	-59.9*	-20.0	3.5
Cc1cccc(C)c1NC(=O)COC(=O)Cc1ccsc1	2.7	-5.6	12.2	-4.8	9.8
CC(=O)Nc1ccc(-c2ccnc3c2CC(C)(C(=O)Nc2cccc(Oc4ccccc4)c2)O3)cc1 (stereo not drawn)	.	.	-66.2*	-19.4	.
COc1ccc2oc(=O)c(C(=O)NCc3ccc(C)cc3)cc2c1	3.5	-7.4	35.0	0.3	-37.3*
O=C(NC(=S)NCCC1=CCCCC1)c1ccc(Br)o1	4.2	-5.0	-9.2	-12.9	-31.6*
CC(C)c1ccc(OCc2ccc(C(=O)N3CCCC3)o2)cc1	69.6*	.	-8.0	2.7	-33.8*
CCC1Oc2ccc(C)cc2N(CC(=O)NCCN2CCCCCC2)C1=O (stereo not drawn)	1.8	3.3	?	-28.6	5.5
O=c1c2cc3ccccc3nc2ncn1CCc1ccc(Cl)cc1	.	.	24.7	2.9	.
Cc1ccccc1C(OCCN(C)C)c1ccccc1 (stereo not drawn)	.	.	-53.4*	.	.
O=C(NNC(=O)c1cc(-c2ccncc2)nc2ccccc12)c1cccc(Cl)c1	3.1	-3.7	-1.1	3.4	-40.7*
CCN(C(=O)CCS(=O)(=O)c1cc2c(cc1C)NC(=O)CO2)c1cccc(C)c1	-1.1	-2.2	.	2.2	13.5
Oc1ccc(-c2cc(-c3ccc(O)cc3)nc(-c3ccccc3)n2)cc1	5.5	-5.0	3.1	-1.2	-39.7*
COc1cc(C)ccc1OCCCCNCc1ccccc1	0.6	-6.5	-21.3	-14.3	15.0
Cc1ccc(S(=O)(=O)c2cc3ccccc3oc2=O)cc1	2.0	-7.2	17.6	1.6	-3.6
COCCCNc1nc2nonc2nc1N(C)CC1CCCN1C (stereo not drawn)	1.5	-3.3	-16.1	2.2	2.3
O=C(Oc1ccc(Cl)c2cccnc12)c1cccc([N+](=O)[O-])c1	2.2	-1.1	-72.2*	-26.0	2.5
COc1ccc([N+](=O)[O-])cc1/C=N/NC(=O)CNC(=O)C(c1ccccc1)c1ccccc1	2.1	-8.2	0.0	-18.6	-32.1*
N=c1sccn1CC(=O)NCCc1ccc(Cl)cc1Cl	-0.3	-1.1	-50.0*	-8.7	.

Screens (PubChem)
